{"source": "PubChem BioAssay AID1852", "about": "(Sanford-Burnham Center for Chemical Genomics, 2009)", "note": "About 1,100 (44%) of roughly 2,500 compounds were called active.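 How the source made its calls: active means inhibition above 50% at 4 µM in the single-point screen; inactive means inhibition of 50% or less.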 The set was probably picked from earlier hits. Some of the results follow."}
{"assay": "TNF-a-driven NF-kB reporter inhibitors, primary screen, selectivity assay for NOD1/NOD2 signaling inhibitor project, cell-based, HEK293T NF-kB-Luc, luminescence (AID 1852)", "conditions": "TNF-a induced, 14 h, at 4 µM, hits give high values"}
{"smiles": "COc1ccccc1-c1cc(C(F)(F)F)nc(S(=O)(=O)CCCC(=O)N2CCCCC2C)n1", "note": "(stereo not given)", "inhibition": "66.8% (active)"}
{"smiles": "Fc1ccc(C2CCCN2Cc2nc(Cc3ccccc3F)no2)cc1", "note": "(stereo not given)", "inhibition": "-0.4% (inactive)"}
{"smiles": "Cn1nccc1C(=O)N/N=C/c1c(O)ccc2ccccc12", "inhibition": "66.6% (active)"}
{"smiles": "CCC(=O)NC(c1cccs1)c1cc([N+](=O)[O-])c2cccnc2c1O", "note": "(stereo not given)", "inhibition": "86.2% (active)"}
{"smiles": "Cc1csc2ncnc(NC3CCN(Cc4ccccc4)CC3)c12", "inhibition": "32.1% (inactive)"}
{"smiles": "COc1ccc2cc3c(N)nn(C(=O)c4ccccc4Cl)c3nc2c1", "inhibition": "94.3% (active)"}
{"smiles": "COc1ccccc1NS(=O)(=O)c1cccc(NC(=O)c2ccc3ccccc3n2)c1", "inhibition": "15.4% (inactive)"}
{"smiles": "COc1ccc2cc3c(N)nn(C(=O)c4ccc(F)cc4)c3nc2c1", "inhibition": "60.6% (active)"}
{"smiles": "Brc1ccc2ncnc(NCc3ccco3)c2c1", "inhibition": "60.4% (active)"}
{"smiles": "O=C(N/C(=C/c1ccc([N+](=O)[O-])cc1)C(=O)N1CCOCC1)c1ccco1", "inhibition": "14% (inactive)"}
{"smiles": "CCC(C)Cn1c(O)cc2nn(-c3nc4ccccc4s3)c(=O)c-2c1C", "note": "(stereo not given)", "inhibition": "77.4% (active)"}
{"smiles": "Cc1ccc(C(=O)NC(=C(Cl)Cl)S(=O)(=O)c2ccc(Cl)cc2)cc1", "inhibition": "63.9% (active)"}
{"smiles": "O=C(N/N=C/c1ccccn1)c1cc([N+](=O)[O-])cc([N+](=O)[O-])c1", "inhibition": "96.4% (active)"}
{"smiles": "CCN(CC)c1ccc(/C=C/c2ccc3ccc(OC)cc3[n+]2CC)cc1", "inhibition": "38.2% (inactive)"}
{"smiles": "CC(=O)N(c1ccccc1Cl)S(=O)(=O)c1ccc(Cl)cc1", "inhibition": "9.8% (inactive)"}
{"smiles": "CCCCCCCCCCn1ccc(=N)cc1", "inhibition": "83.1% (active)"}
{"smiles": "CC1Cc2cc(S(=O)(=O)N3CCN(c4ccc(Cl)cc4)CC3)ccc2N1C(=O)C1CC1", "note": "(stereo not given)", "inhibition": "8.4% (inactive)"}
{"smiles": "Brc1ccccc1OCCCCn1cnc2ccccc21", "inhibition": "-10.4% (inactive)"}
{"smiles": "O=c1oc2ccccc2c(Nc2cc3ccccc3cc2O)c1[N+](=O)[O-]", "inhibition": "-0.3% (inactive)"}
{"smiles": "CCOc1cc(C=C(C(=O)OC)C(=O)OC)ccc1OCc1ccc([N+](=O)[O-])cc1", "inhibition": "7.6% (inactive)"}
{"smiles": "Cc1c(C(=O)N/N=C/c2ccoc2)cccc1[N+](=O)[O-]", "inhibition": "-12.6% (inactive)"}
{"smiles": "COCCOC(=O)c1[nH]c2c(c1C)C(=O)CC(c1cc(OC)c(OC)c(OC)c1)C2", "note": "(stereo not given)", "inhibition": "58.3% (active)"}
{"smiles": "O=C(NC1CCCC1)c1sc(=S)n2c1[nH]c(=O)c1ccccc12", "inhibition": "72.6% (active)"}
{"smiles": "O=C(Nc1nnc(-c2ccc3c(c2)CCCC3)o1)c1ccccc1", "inhibition": "106% (active)"}
{"smiles": "O=C(Nc1nnc(S(=O)(=O)N2CCCCCC2)s1)c1ccc(Br)cc1", "inhibition": "-43.1% (inactive)"}
{"smiles": "CCc1ccc(C(=O)OCC(=O)c2c(N)n(CC(C)C)c(=O)n(C)c2=O)cc1", "inhibition": "23.2% (inactive)"}
{"smiles": "COc1ccc(-[n+]2c(C)cc(/C=C3\\Sc4ccccc4N3C)cc2C)cc1", "inhibition": "67% (active)"}
{"smiles": "Cc1ccc(C(C)C)c(OCc2ccc(C(=O)N/N=C/c3ccc(C(=O)O)cc3)cc2)c1", "inhibition": "64.9% (active)"}
{"smiles": "Cn1c2c(c(=O)n(C)c1=O)C(C(F)(F)F)(C(F)(F)F)N=C(c1ccc(Cl)cc1)N2", "inhibition": "73.2% (active)"}
{"smiles": "CCc1cccc(C)c1NS(=O)(=O)c1cccs1", "inhibition": "-2.7% (inactive)"}
{"smiles": "COc1ccc(C(C(=O)NC2CCCCC2)N(C(=O)CCl)c2ccccc2Cl)cc1", "note": "(stereo not given)", "inhibition": "6.2% (inactive)"}
{"smiles": "COc1ccccc1-c1cc(C(F)(F)F)nc(S(=O)(=O)CCCC(=O)Nc2cccnc2Cl)n1", "inhibition": "37.1% (inactive)"}
{"smiles": "COc1cccc(NC(=O)CN(C)CC(=O)Nc2ccc(C)c([N+](=O)[O-])c2)c1", "inhibition": "42.8% (inactive)"}
{"smiles": "O=C(CCl)Nc1ccc(Sc2ccc(NC(=O)CCl)cc2)cc1", "inhibition": "81.3% (active)"}
{"smiles": "CC1(C)CC(=O)C2=C(C1)Oc1nc3ccccc3cc1C2C(C#N)C#N", "note": "(stereo not given)", "inhibition": "29.6% (inactive)"}
{"smiles": "C=CCC1(CC=C)CCCN1C(=O)c1cc(COc2ccc(C)nc2)on1", "inhibition": "52.5% (active)"}
{"smiles": "N#CC(C#N)=C(Nc1ccc(F)cc1)SCc1cccc(Br)c1", "inhibition": "54.7% (active)"}
{"smiles": "O=C(Nc1nnc(-c2ccccc2)o1)c1ccc(Cl)cc1", "inhibition": "104% (active)"}
{"smiles": "CC(=O)N1CC(C)Sc2ccc(S(=O)(=O)NCCc3ccc(C)cc3)cc21", "note": "(stereo not given)", "inhibition": "44.7% (inactive)"}
{"smiles": "O=C(Cc1cccs1)N/N=C\\c1ccc([N+](=O)[O-])s1", "inhibition": "49.1% (inactive)"}
{"smiles": "NC(=O)c1c(NC(=O)c2ccc([N+](=O)[O-])o2)sc2c1CCCC2", "inhibition": "-24.9% (inactive)"}
{"smiles": "CCCCCCCCCn1c2c(c(=N)c3c1CCC3)CCCC2", "inhibition": "91.2% (active)"}
{"smiles": "CCn1cc([N+](=O)[O-])c(C(=O)N2N=C(c3ccc(OC)cc3OC)CC2c2ccccc2O)n1", "note": "(stereo not given)", "inhibition": "86.6% (active)"}
{"smiles": "Cc1cc(C(=O)NC2CCCc3c2cnn3-c2cccc(C)c2C)n(C)n1", "note": "(stereo not given)", "inhibition": "56.4% (active)"}
{"smiles": "COC(=O)c1ccc(CSc2nc3ccccc3c(=O)n2Cc2ccco2)o1", "inhibition": "6.3% (inactive)"}
{"smiles": "CCOC(=O)c1cnn(Cc2cccc(Cl)c2)c1C", "inhibition": "-4.9% (inactive)"}
{"smiles": "COc1ccc(NC(=O)/C(Cl)=C(/Cl)S(=O)Cc2ccc(Cl)cc2)cn1", "note": "(stereo not given)", "inhibition": "89% (active)"}
{"smiles": "O=C(Sc1cccc2cccnc12)c1ccc(F)cc1", "inhibition": "101% (active)"}
{"smiles": "Cc1ccc(O)c(C(=O)c2cc(C#N)c3nc4ccccc4n3c2)c1", "inhibition": "33% (inactive)"}
{"smiles": "CCN(CC)S(=O)(=O)c1ccc(C(=O)Nc2ccc(Cc3ccncc3)cc2)cc1", "inhibition": "63% (active)"}
{"smiles": "c1cnc(N2CCN(c3ccc4ccccc4n3)CC2)nc1", "inhibition": "-118% (inactive)"}
{"smiles": "Cc1ccc(-c2n[nH]c(=S)n2/N=C/c2ccncc2)cc1", "inhibition": "4.6% (inactive)"}
{"smiles": "Cc1ccc2oc(Nc3nc(-c4ccccc4)cc(=O)[nH]3)nc2c1", "inhibition": "93% (active)"}
{"smiles": "COc1ccc(-c2cc3nc(CCl)[nH]c(=O)c3s2)cc1", "inhibition": "25.2% (inactive)"}
{"smiles": "COCCCn1c(=O)c2sccc2n(Cc2cccc(C)c2)c1=O", "inhibition": "29.7% (inactive)"}
